Test results reported in the supplement of paper PMC4166925.
± gives the standard deviation of the averaged measurements. In all, about 33,000 sequences were measured (“E-score (dimensionless, -0.5 to 0.5)”: median about -0.046, highest 2% from about 0.36 on). The list comes from a sample in which the highest values are over-represented; it also holds similar and randomly drawn sequences.

These sequences were tested on T1, SpTbr T-box DNA-binding domain (GST fusion) (assay: PBM E-score of 8-mer (E-score (dimensionless, -0.5 to 0.5)); Tbr is Tbrain of the sea star Patiria miniata (Pm) or the sea urchin Strongylocentrotus purpuratus (Sp); higher = stronger binding preference). Details: the construct has about 5 more residues each side.
T1 sequence: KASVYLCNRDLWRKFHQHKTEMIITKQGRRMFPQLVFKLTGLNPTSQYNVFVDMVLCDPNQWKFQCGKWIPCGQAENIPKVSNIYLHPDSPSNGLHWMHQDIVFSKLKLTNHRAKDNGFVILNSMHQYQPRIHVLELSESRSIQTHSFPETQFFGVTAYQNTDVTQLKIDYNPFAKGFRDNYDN
Method in brief: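 Each ungapped 8-mer received an enrichment E-score from the Universal PBM Analysis Suite, averaged over duplicate arrays. The proteins were Tbr T-box DNA-binding domains, covering the whole T-box plus about five flanking residues, fused to GST and expressed in BL21 E. coli at 20 °C before glutathione affinity purification. Universal Agilent oligonucleotide arrays were made double-stranded by primer extension and incubated with 200 nM protein in PBS (pH 7.5). The arrays were then scanned and quantified, and every 8-mer was scored from probe intensities.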
In the case of TGTGTTAA, the “PBM E-score of 8-mer” value is reported as 0.407 ± 0.011.
In the case of AATGGCTA, the “PBM E-score of 8-mer” value is reported as -0.134 ± 0.02.
In the case of TACACCGA, the “PBM E-score of 8-mer” value is reported as 0.118 ± 0.1.
For AACACCAC, the “PBM E-score of 8-mer” value was 0.344 ± 0.015.
For ATGCGAGA, the “PBM E-score of 8-mer” value was 0.172 ± 0.017.
With AGACCTTG the “PBM E-score of 8-mer” value was -0.19 ± 0.022.
CTTTTTTC was tested, and the “PBM E-score of 8-mer” value was -0.0265 ± 0.039.
For CTTGACAC, the “PBM E-score of 8-mer” value was 0.436 ± 0.0093.
GCGCGAGC was tested, and the “PBM E-score of 8-mer” value was 0.298 ± 0.053.
GGCTCTCA was tested, and the “PBM E-score of 8-mer” value was 0.0783 ± 0.047.
With CAACCCAG the “PBM E-score of 8-mer” value was -0.2068 ± 0.00038.
In the case of AACTGTGA, the “PBM E-score of 8-mer” value is reported as 0.376 ± 0.011.
With GACGGGCC the “PBM E-score of 8-mer” value was -0.12 ± 0.046.
ACACTCTC was tested, and the “PBM E-score of 8-mer” value was 0.3695 ± 0.0036.
GCGTGCGA was tested, and the “PBM E-score of 8-mer” value was 0.317 ± 0.025.
With GGAGCCCC the “PBM E-score of 8-mer” value was -0.206 ± 0.022.
For CATCGCAC, the “PBM E-score of 8-mer” value was 0.376 ± 0.019.
For CGTTCGCC, the “PBM E-score of 8-mer” value was 0.11 ± 0.024.
With CGCTCAAA the “PBM E-score of 8-mer” value was 0.00388 ± 0.065.
For GTTGTTGA, the “PBM E-score of 8-mer” value was 0.239 ± 0.044.
With ACGTAGGG the “PBM E-score of 8-mer” value was -0.127 ± 0.051.
For AGCAAAAT, the “PBM E-score of 8-mer” value was -0.0958 ± 0.067.
With GTATTGAC the “PBM E-score of 8-mer” value was -0.0627 ± 0.015.
With CCCACGTA the “PBM E-score of 8-mer” value was -0.0631 ± 0.1.
For CAGCTTGG, the “PBM E-score of 8-mer” value was -0.00698 ± 0.044.
ACAGATGT was tested, and the “PBM E-score of 8-mer” value was 0.152 ± 0.018.
For TGGGCGAA, the “PBM E-score of 8-mer” value was -0.169 ± 0.019.
With ATCACGCA the “PBM E-score of 8-mer” value was 0.19 ± 0.026.
For CGGAAAAA, the “PBM E-score of 8-mer” value was 0.019 ± 0.025.
In the case of ACACTTCT, the “PBM E-score of 8-mer” value is reported as 0.383 ± 0.035.
With CCACCTGA the “PBM E-score of 8-mer” value was 0.148 ± 0.02.
For ATTCACTC, the “PBM E-score of 8-mer” value was 0.115 ± 0.056.
AGGTGTCC was tested, and the “PBM E-score of 8-mer” value was 0.428 ± 0.0068.
With CGACTGCA the “PBM E-score of 8-mer” value was -0.155 ± 0.0016.
With CGATGACG the “PBM E-score of 8-mer” value was 0.0899 ± 0.049.
In the case of GGCGGCCA, the “PBM E-score of 8-mer” value is reported as -0.156 ± 0.03.
CGCACCCA was tested, and the “PBM E-score of 8-mer” value was 0.372 ± 0.029.
In the case of CACACTCA, the “PBM E-score of 8-mer” value is reported as 0.407 ± 0.0072.
In the case of AATCTCAC, the “PBM E-score of 8-mer” value is reported as 0.366 ± 0.016.
For CTCGTCAC, the “PBM E-score of 8-mer” value was 0.389 ± 0.024.
CTAGTTTA was tested, and the “PBM E-score of 8-mer” value was -0.132 ± 0.14.
For CGTGGGAC, the “PBM E-score of 8-mer” value was 0.0261 ± 0.0086.
For AGTGACAC, the “PBM E-score of 8-mer” value was 0.435 ± 0.0092.
In the case of ACTCTTCG, the “PBM E-score of 8-mer” value is reported as 0.113 ± 0.071.
CGTTCGCA was tested, and the “PBM E-score of 8-mer” value was 0.411 ± 0.0075.
AGGTGTAG was tested, and the “PBM E-score of 8-mer” value was 0.3922 ± 0.0034.
For CCTGACAG, the “PBM E-score of 8-mer” value was 0.121 ± 0.0013.
CCACTTAG was tested, and the “PBM E-score of 8-mer” value was -0.0238 ± 0.042.
In the case of ACGGTGCG, the “PBM E-score of 8-mer” value is reported as 0.298 ± 0.024.
In the case of ATCGCGCA, the “PBM E-score of 8-mer” value is reported as 0.151 ± 0.015.
In the case of CGCACCGC, the “PBM E-score of 8-mer” value is reported as 0.228 ± 0.031.
AGCAAGAT was tested, and the “PBM E-score of 8-mer” value was -0.0318 ± 0.027.
With AACCTCCG the “PBM E-score of 8-mer” value was 0.0095 ± 0.07.
For ACACAGTA, the “PBM E-score of 8-mer” value was 0.116 ± 0.02.
TAACACCA was tested, and the “PBM E-score of 8-mer” value was 0.43 ± 0.011.
For GTTTGACA, the “PBM E-score of 8-mer” value was 0.332 ± 0.036.
In the case of ATCGCCTC, the “PBM E-score of 8-mer” value is reported as 0.169 ± 0.061.
ATTTGTGA was tested, and the “PBM E-score of 8-mer” value was 0.181 ± 0.085.
AGACGTAC was tested, and the “PBM E-score of 8-mer” value was -0.0414 ± 0.071.
CTGTGGAA was tested, and the “PBM E-score of 8-mer” value was 0.061 ± 0.12.
For GCTCTGTA, the “PBM E-score of 8-mer” value was -0.199 ± 0.025.
For ATCCTGTG, the “PBM E-score of 8-mer” value was 0.00404 ± 0.015.
In the case of ACTCTTAG, the “PBM E-score of 8-mer” value is reported as -0.106 ± 0.0089.
In the case of GTGCTCTA, the “PBM E-score of 8-mer” value is reported as -0.178 ± 0.029.
In the case of AACACCTG, the “PBM E-score of 8-mer” value is reported as 0.463 ± 0.0057.
With AAACTATG the “PBM E-score of 8-mer” value was -0.131 ± 0.049.
With GGAGACAC the “PBM E-score of 8-mer” value was 0.193 ± 0.045.
AAGGTGCG was tested, and the “PBM E-score of 8-mer” value was 0.4522 ± 0.0011.
In the case of CGTGACAC, the “PBM E-score of 8-mer” value is reported as 0.38 ± 0.015.
For ATGTGCCA, the “PBM E-score of 8-mer” value was 0.374 ± 0.01.
In the case of GCACCTAA, the “PBM E-score of 8-mer” value is reported as 0.339 ± 0.04.
With AAACCTTA the “PBM E-score of 8-mer” value was -0.0223 ± 0.025.
For CCACTTAC, the “PBM E-score of 8-mer” value was 0.161 ± 0.0085.
For GCACATCC, the “PBM E-score of 8-mer” value was 0.137 ± 0.0032.
In the case of ACGAGAAC, the “PBM E-score of 8-mer” value is reported as 0.186 ± 0.0072.
In the case of ACGAGGTG, the “PBM E-score of 8-mer” value is reported as 0.419 ± 0.019.
AACCTACG was tested, and the “PBM E-score of 8-mer” value was -0.159 ± 0.083.
ACACTGTA was tested, and the “PBM E-score of 8-mer” value was 0.172 ± 0.036.
In the case of CACAGTTA, the “PBM E-score of 8-mer” value is reported as 0.147 ± 0.022.
With CCACACCA the “PBM E-score of 8-mer” value was 0.314 ± 0.057.
AGCCAACT was tested, and the “PBM E-score of 8-mer” value was -0.173 ± 0.045.
CACACCAG was tested, and the “PBM E-score of 8-mer” value was 0.386 ± 0.036.
With AACCTTTC the “PBM E-score of 8-mer” value was -0.0391 ± 0.099.
In the case of CGCTACCA, the “PBM E-score of 8-mer” value is reported as 0.271 ± 0.0082.
In the case of CCTCATAA, the “PBM E-score of 8-mer” value is reported as -0.0692 ± 0.021.
GAACACCC was tested, and the “PBM E-score of 8-mer” value was 0.116 ± 0.0077.
In the case of ACTCAAGC, the “PBM E-score of 8-mer” value is reported as -0.127 ± 0.023.
With AGGTGTCG the “PBM E-score of 8-mer” value was 0.486 ± 0.008.
For ATTGACAC, the “PBM E-score of 8-mer” value was 0.418 ± 0.0052.
With GGTCTCAA the “PBM E-score of 8-mer” value was -0.0536 ± 0.098.
With GGATGACC the “PBM E-score of 8-mer” value was 0.103 ± 0.0083.
For CTCACCAA, the “PBM E-score of 8-mer” value was 0.133 ± 0.059.
In the case of GTTTAGCA, the “PBM E-score of 8-mer” value is reported as 0.102 ± 0.11.
In the case of AACAACAA, the “PBM E-score of 8-mer” value is reported as 0.102 ± 0.0091.
With TCACCCGA the “PBM E-score of 8-mer” value was 0.0108 ± 0.15.
In the case of CCACCACA, the “PBM E-score of 8-mer” value is reported as 0.131 ± 0.073.
CCTAACAC was tested, and the “PBM E-score of 8-mer” value was 0.4165 ± 0.0028.
For ACTGGAGA, the “PBM E-score of 8-mer” value was -0.123 ± 0.052.
GAGTGTAA was tested, and the “PBM E-score of 8-mer” value was 0.235 ± 0.04.
In the case of ACACATCG, the “PBM E-score of 8-mer” value is reported as 0.394 ± 0.014.
For ACTTTCAA, the “PBM E-score of 8-mer” value was 0.0855 ± 0.0062.
In the case of AATGTCAG, the “PBM E-score of 8-mer” value is reported as 0.0267 ± 0.006.
With AAGCGTGG the “PBM E-score of 8-mer” value was 0.179 ± 0.047.
With CTACGCAC the “PBM E-score of 8-mer” value was 0.0937 ± 0.02.
GCGAGAGA was tested, and the “PBM E-score of 8-mer” value was 0.203 ± 0.061.
For TATTCGGA, the “PBM E-score of 8-mer” value was -0.284 ± 0.034.
In the case of GCTGTCAC, the “PBM E-score of 8-mer” value is reported as 0.326 ± 0.025.
For ACGTGCGG, the “PBM E-score of 8-mer” value was 0.206 ± 0.011.
For CGCGCGAA, the “PBM E-score of 8-mer” value was 0.408 ± 0.013.
ATTCGCTA was tested, and the “PBM E-score of 8-mer” value was 0.208 ± 0.024.
